From PubChem BioAssay (NCI)
About 79,000 compounds went through this panel and 15% of them were active in at least one assay; those are over-represented in the sample as a whole. Calls of active or inactive are those of the source. No stated cut-off is given here; in the data, active means growth inhibition above about 70%; inactive means the rest.

Assay: NCI Yeast Anticancer Drug Screen. Data for the mlh1 rad18 strain (AID 175)
Conditions: S. cerevisiae mlh1 rad18 strain growth inhibition; at 50.0 µM (retest, dose inferred, filed as 5.0); active compounds read high
How it was run: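 Inhibition values reflect reduced growth of mutant yeast versus vehicle-treated controls following compound exposure; the mutations affect DNA damage repair.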
In the case of C=CCC1=C(C)C(OC(=O)/C=C/c2ccccc2)CC1=O (stereo not drawn), the growth inhibition is reported as 59% (inactive).
In the case of NNc1c(F)c(F)cc(F)c1F, the growth inhibition is reported as 36% (inactive).
With COP(=O)(OC)/C(=C\C1=CN(C(c2ccccc2)(c2ccccc2)c2ccccc2)CN1)NC=O the growth inhibition was -8% (inactive).
In the case of COC(=O)c1cc(-c2ccc(C)cc2)[nH]c(=O)c1C#N, the growth inhibition is reported as -1% (inactive).

Same assay, conditions: S. cerevisiae mlh1 rad18 strain growth inhibition; at 50.0 µM; active compounds read high
For CCOP(=O)(OCC)C(Cc1ccccc1)N=C(c1ccccc1)c1ccccc1 (stereo not drawn), the growth inhibition was 98.7% (active).
For CCc1ncnc2cc(OCC3CO3)c(OC)cc12 (stereo not drawn), the growth inhibition was 81.2% (active).
With CCOC(=O)[C@H]1Nc2ccccc2C2c3ccccc3CC21 (stereo partly drawn) the growth inhibition was 87.8% (active).
In the case of O=CNc1ccc2c(c1)C(=O)c1ccccc1-2, the growth inhibition is reported as 69.5% (inactive).
In the case of CCOc1ccc2c(c1)c(CC(=O)O)cn2C, the growth inhibition is reported as 88.2% (active).
In the case of OC1CSCCCSCCSCCCSC1, the growth inhibition is reported as 26.9% (inactive).
For N#Cc1c(N)[nH]c2ccc(Sc3ccccc3)cc12, the growth inhibition was 70.5% (active).
With Cc1ccc(-c2ccc(Nc3c4ccccc4nc4ccccc34)cc2)cn1 the growth inhibition was 90.1% (active).
For c1ccc2c(c1)NC(NC1Nc3ccccc3N1)N2, the growth inhibition was 27.6% (inactive).
In the case of OC(COc1cccc2ccccc12)CN1CCOCC1 (stereo not drawn), the growth inhibition is reported as 37.3% (inactive).
With CCC/C(Cl)=N\OC(=O)Nc1ccc(Br)cc1 the growth inhibition was 83.8% (active).
In the case of COc1ccc(/C=C2\SC(=S)N(/C=C/c3nc4ccccc4[nH]c3=O)C2=O)cc1OC, the growth inhibition is reported as 61.6% (inactive).
In the case of O=C(NNc1ccnc2cc(Cl)ccc12)/C(=C\c1ccccc1Cl)NC(=O)c1ccccc1, the growth inhibition is reported as 90.1% (active).
In the case of CSC1=NNC(SC)=NN1, the growth inhibition is reported as 39.4% (inactive).
For Cc1c(C2=C(Br)C(=O)N(C)C2=O)c(=O)n(C)c(=O)n1C, the growth inhibition was 91.7% (active).
In the case of NCCNc1ccc(NCCN)c2c1C(=O)c1c(O)ccc(O)c1C2=O, the growth inhibition is reported as 46% (inactive).
For Cn1c(=O)c(-c2ccccc2)c(N=[N+]=[N-])c2ccccc21, the growth inhibition was 83% (active).
With CCCCCCCCCCCCCCCCCCOCC(O)COP(=O)(O)OCC1OC(n2cc(F)c(=O)[nH]c2=O)CC1O (stereo not drawn) the growth inhibition was 91.2% (active).
With CCS(=O)(=O)c1ccc(/C=C/C=N/NC(=S)NCC(C)C)cc1 the growth inhibition was 4% (inactive).
With CCC(=O)Oc1c(Cl)cc(Cl)c2ccccc12 the growth inhibition was 10.9% (inactive).
In the case of COc1cc2c3c(cccc3c1)C(=O)N(CCN(C)C)C2=O, the growth inhibition is reported as -50.4% (inactive).
With CN(C)c1ccc(C(C#N)=C(C#N)C#N)cc1 the growth inhibition was 89.6% (active).
For O=C(CCCN1CCC2(CC1)CC(=O)N(N1CCCCCC1)C2=O)c1ccc(F)cc1, the growth inhibition was 76% (active).
With O=C1C2C(C(=O)N1c1ccc(OCc3ccccc3)cc1)C1c3ccccc3C2C2CCCCN21 (stereo not drawn) the growth inhibition was 90.9% (active).
In the case of CCN(CC)CCC(=O)c1ccc(Oc2ccc(F)cc2)cc1, the growth inhibition is reported as 47.5% (inactive).
For O=Nc1c(NO)ccc2nn(-c3ccccc3)nc12, the growth inhibition was 91.5% (active).
With CC(=O)SCCC[Si](C)(C)CCCSC(C)=O the growth inhibition was 64.7% (inactive).
With O=C(O)C1CCCCC1c1c2ccc(=O)c(O)c-2oc2c(O)c(O)ccc12 (stereo not drawn) the growth inhibition was 75.3% (active).
With Cc1ccc(NN(NC(=O)OC(C)C)C(=O)OC(C)C)cc1 the growth inhibition was 78.8% (active).
For O=C1c2ccccc2C(=O)c2cc(CBr)ccc21, the growth inhibition was 96% (active).
With Cc1c(C(Cc2ccccc2N(C)C(=O)/C=C\C(=O)O)c2c[nH]c3ccccc23)c2ccccc2n1C (stereo not drawn) the growth inhibition was 78% (active).
For CC(C)/C(Cl)=N\OC(=O)Nc1ccc(F)cc1, the growth inhibition was -41.8% (inactive).
In the case of O=C1OC(=O)C2CCCC3CCCC1C32 (stereo not drawn), the growth inhibition is reported as 26.9% (inactive).
In the case of CCOC(=O)C(NC(=O)c1ccccc1)(N1CCN(c2cc3c(cc2F)c(=O)c(C(=O)O)cn3C2CC2)CC1)C(F)(F)F (stereo not drawn), the growth inhibition is reported as -1.95% (inactive).
For COc1ccc(NC(=S)N/N=C(\c2ccccc2)c2ccccn2)cc1, the growth inhibition was 83.7% (active).
For C=CCC1=C(C)C(OC(=O)/C=C/c2ccccc2)CC1=O (stereo not drawn), the growth inhibition was 5.85% (inactive).
In the case of NNc1c(F)c(F)cc(F)c1F, the growth inhibition is reported as 25% (inactive).
In the case of COP(=O)(OC)/C(=C\C1=CN(C(c2ccccc2)(c2ccccc2)c2ccccc2)CN1)NC=O, the growth inhibition is reported as 97% (active).
With COC(=O)c1cc(-c2ccc(C)cc2)[nH]c(=O)c1C#N the growth inhibition was 90.2% (active).
